Screens (PubChem)
GluA2 TARP mod: modulates AMPAR-stargazin complexes; O88602+P19491; HEK293 GluA2+stargazin, membrane potential dye (FDSS), glutamate EC50; hits were called plate by plate, in both directions; calls only at 30 µM; actives 3.5% (n = 40,000); AID 1259245;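 active = any of four per-well response measures lying three or more SD from its plate-wide compound average, in either direction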
GIRK2 activator: Activators of human GIRK2-containing channels. P48051. HEK293 GIRK2/NPY4 cells, thallium flux fluorescence. activation (% efficacy), % for hits at 37.5 µM. 34,000 tested, under 10 active;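 active = primary screen hit, no activity in plain HEK293 cells, and in GIRK2-only cells above 5% efficacy rising with concentration; inactive = the rest, including fluorescent compounds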;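 also: efficacy is normalized control-subtracted fluorescence 15 s after thallium addition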
Target sequence (P48051 whole entry, looked up): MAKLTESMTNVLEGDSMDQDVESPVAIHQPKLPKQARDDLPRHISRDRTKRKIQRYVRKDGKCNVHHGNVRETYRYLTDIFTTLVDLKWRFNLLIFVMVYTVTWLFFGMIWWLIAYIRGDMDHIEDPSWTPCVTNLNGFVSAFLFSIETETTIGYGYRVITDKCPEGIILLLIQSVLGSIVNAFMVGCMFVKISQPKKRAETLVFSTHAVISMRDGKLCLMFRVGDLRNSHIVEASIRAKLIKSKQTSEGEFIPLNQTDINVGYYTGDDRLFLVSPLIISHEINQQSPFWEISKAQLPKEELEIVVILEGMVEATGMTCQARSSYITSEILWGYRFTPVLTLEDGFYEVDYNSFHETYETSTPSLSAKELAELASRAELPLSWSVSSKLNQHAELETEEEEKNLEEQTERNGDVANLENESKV
Of the large screens only hits and unclear results are named; the others gave an inactive call. The full list was thinned out, with hits kept by preference.

COc1ccc(C(=O)Nc2nnc(-c3cc(C)ccc3C)o2)cc1OC	none (no result: GIRK2 activator)
O=C(NCC1(O)CCOCC1)C(=O)Nc1ccc(F)c(F)c1	GluA2 TARP mod active
COC(=O)c1scc(-c2ccccc2)c1S(=O)(=O)Nc1ccc2c(c1)OCCO2	none (no result: GIRK2 activator)
O=C(NCC1CCN(C(=O)c2ccccc2F)CC1)c1ccc2nsnc2c1	none
CC(O)(CNC(=O)Nc1ccc(Cl)c(Cl)c1)c1ccc2c(c1)OCO2 (configuration not stated)	GluA2 TARP mod active
COc1ccc(NC(=O)C(C)Sc2nnnn2-c2ccccc2)cc1 (configuration not stated)	none (no result: GIRK2 activator)
COc1ccc(CCC(=O)N2CCC(c3ccsc3)CC2)cc1	GluA2 TARP mod active
CC(C)(C)c1cc(NC(=O)CSCc2ccccc2)n(CCO)n1	GluA2 TARP mod active
COc1ccc(OC)c2sc(N(Cc3ccncc3)C(=O)C3CCCCC3)nc12	none
O=C(CN1CCC(c2nnc(C3CC3)o2)CC1)NCCc1ccccc1	GluA2 TARP mod active
CCOC(=O)c1ccc2nc(C)cc(Nc3cccc([N+](=O)[O-])c3)c2c1	GluA2 TARP mod active (no result: GIRK2 activator)
Cc1cc(C)n(CCN2CCCN(S(=O)(=O)Cc3cccc(F)c3)CC2)n1	none
O=C(c1cccc([N+](=O)[O-])c1)N(CCN1CCOCC1)c1nc2ccc(F)cc2s1	none (no result: GIRK2 activator)
COc1ccc(Cl)cc1S(=O)(=O)N1CCCCCC1	GluA2 TARP mod active (no result: GIRK2 activator)
CCc1ccc(NCc2cc3ccc(OC)cc3n(CC(=O)Nc3ccccc3F)c2=O)cc1	none (no result: GIRK2 activator)
Cc1cccc(Cn2c(=O)c3nscc3n(CC(=O)Nc3ccccc3C)c2=O)c1	none
COCCCN1C(=O)CC(Nc2ccc(F)cc2)C1=O (configuration not stated)	none
Cc1ccc(C)c(Cn2c(C3CC(=O)N(c4ccccc4)C3)nc3ccccc32)c1 (configuration not stated)	GluA2 TARP mod active (no result: GIRK2 activator)
Cc1cc(C)c(S(=O)(=O)NCCC(=O)N(C)C)cc1N(C)S(C)(=O)=O	none (no result: GIRK2 activator)
COc1ccc(CNC(=O)NCC2CCN(Cc3ccccc3SC)CC2)cc1	none
CCOc1ccc(Br)cc1S(=O)(=O)Nc1cccc(-c2ccc(=O)n(C)n2)c1	none
Cc1ccc(Cl)cc1S(=O)(=O)Nc1ccc2c(c1)N(C(=O)C(C)(C)C)CC2	none
COc1ccc(C(CNC(=O)c2cc(OC)cc(OC)c2)N2CCOCC2)cc1 (configuration not stated)	none (no result: GIRK2 activator)
COCc1c(C(=O)Nc2ccc(NC(C)=O)cc2)nnn1-c1cc(C)cc(C)c1	none
O=C(NCCOc1ccc(-c2cccs2)nn1)c1ccc([N+](=O)[O-])cc1	none
Cc1nc(N2CCN(CCO)CC2)nc(N2CCCCC2)c1[N+](=O)[O-]	none
CCOC(=O)C1CCCN(C(=O)CCc2c(C)nn(-c3nc(C)cc(=O)[nH]3)c2C)C1 (configuration not stated)	none
O=C(Nc1sc2c(c1-c1nc3ccccc3s1)CCN(Cc1ccccc1)C2)c1cccs1	GluA2 TARP mod active (no result: GIRK2 activator)
Cc1c(C)n2c3c(=O)n(CCN4CCCCC4)c(=O)n(C)c3nc2n1C1CCCC1	none
O=C(c1cccs1)N(CCCn1ccnc1)c1nc2ccccc2s1	none
O=C(NCC1(O)CCc2ccccc21)Nc1ccc(Cl)c(Cl)c1 (configuration not stated)	GluA2 TARP mod active
CCc1ccc(S(=O)(=O)Nc2ccc3c(c2)N(C(=O)C(C)(C)C)CC3)s1	GluA2 TARP mod active
O=C(CS(=O)(=O)Cc1ccccc1)N1CCN(c2nc3c(Cl)cccc3s2)CC1	GluA2 TARP mod active
Cc1cc(C(=O)Nc2nc3c(C)ccc(C)c3s2)n(C(C)C)n1	none (no result: GluA2 TARP mod)
COc1ccccc1NC(=O)NCC1CCN(c2ncccn2)CC1	none
COc1ccccc1N1CCN(S(=O)(=O)c2cc(C(=O)Nc3ccc(Cl)c(Cl)c3)ccc2F)CC1	none (no result: GIRK2 activator)
CCCc1c(C(=O)NCCO)nnn1-c1ccc(C)cc1	none
O=C(NCC(c1cccc2ccccc12)N1CCOCC1)c1ccc(Br)o1 (configuration not stated)	GluA2 TARP mod active
COCC(C)NC(=O)C(=O)Nc1c2c(nn1-c1ccc(Cl)cc1)CS(=O)(=O)C2 (configuration not stated)	none (no result: GIRK2 activator)
Cc1ccnc(NC(=O)c2ccc(=O)n(Cc3cccc([N+](=O)[O-])c3)c2)c1	GluA2 TARP mod active
COc1ccc(OC)c(-c2ccc(=O)n(CCNC(=O)Nc3ccccc3)n2)c1	none
COc1nn(C)cc1C(=O)Nc1ccc2c(c1)N(C(=O)C1CC1)CC2	GluA2 TARP mod active
NC(=O)C1CCN(C(=O)Cc2cc(-c3ccc(F)cc3)on2)CC1	none
COc1ccc(-c2csc(NC(=O)c3ccc(S(=O)(=O)C(C)C)cc3)n2)cc1OC	none (no result: GIRK2 activator)
CC(C)c1cc(=O)n(CC(=O)N2c3ccc(F)cc3CCC2C)cn1 (configuration not stated)	none
COC(=O)c1scc(-c2ccc(C)cc2)c1S(=O)(=O)Nc1ccc(OC)c(OC)c1	none
Cc1ccc(-c2csc(NC(=O)c3ccc(S(=O)(=O)C(C)C)cc3)n2)cc1	none (no result: GIRK2 activator)
Cn1nnc2c(N3CCN(CC(=O)NCc4ccccc4)CC3)ncnc21	none
CC(C)NC(=O)CSc1nnc(N2CCN(c3ccc(F)cc3)CC2)s1	GluA2 TARP mod active
COc1ccc(OC)c(NC(=O)c2nn(-c3ccc(F)cc3)cc2OCc2ccccc2)c1	none
CCc1ccc(S(=O)(=O)Nc2ccc3c(c2)N(C(=O)C2CCCC2)CC3)s1	none
Cc1cnc2c(c1SCC(=O)N1CCN(c3ccccc3)CC1)c(=O)n(C)c(=O)n2C	GluA2 TARP mod active
O=C(Nc1cccc(N2CCCC2=O)c1)c1ccc2c(c1)OCO2	none (no result: GIRK2 activator)
c1ccn2cc(C34CC5CC(CC(C5)C3)C4)nc2c1	GluA2 TARP mod active (no result: GIRK2 activator)
COc1cc(/C=C2\Oc3cc(OC(C)=O)ccc3C2=O)cc(OC)c1OC	none (no result: GIRK2 activator)
CC(O)(CNC(=O)c1cc(Cl)ccc1Cl)c1ccc2c(c1)OCO2 (configuration not stated)	none
COc1ccc(C(=O)NNC(=O)c2ccc(=O)n(Cc3ccccc3)c2)c(OC)c1	GluA2 TARP mod active
Cc1ccc(S(=O)(=O)NCCC(=O)N/N=C\c2ccc(N(C)C)cc2)cc1	none (no result: GIRK2 activator)
COc1cccc(C(CNC(=O)C2(c3cccs3)CCCC2)N2CCOCC2)c1 (configuration not stated)	GluA2 TARP mod active
O=C(Nc1cccc(Cl)c1)N1CCC2(CC1)NC(=O)N(Cc1ccccc1)C2=O	GluA2 TARP mod active
COC(=O)c1sccc1S(=O)(=O)N(CC(=O)Nc1ccccc1)c1ccccc1	none
Cc1ccc(NC(=O)CCCn2nc(-c3cccs3)ccc2=O)cc1C	none (no result: GluA2 TARP mod)
O=C(COc1ccccc1)NCCN1CCOC(c2ccccc2)C1 (configuration not stated)	none
Cc1cc(NC(=O)CSc2nnc(N3CCN(C(=O)Cc4cccs4)CC3)s2)no1	GluA2 TARP mod active
Cc1ccc(OCC(O)Cn2c(N3CCC(C)CC3)nc3c2c(=O)n(C)c(=O)n3C)cc1C (configuration not stated)	none (no result: GIRK2 activator)
CC(C)C(=O)Nc1ccc(SCC(=O)Nc2ccc(Cl)c(Cl)c2)nn1	none
O=c1ccc(-c2ccco2)nn1CCCNS(=O)(=O)c1ccc2c(c1)CCCC2	GluA2 TARP mod active
O=C(C1CC1)N1CCc2ccc(NS(=O)(=O)c3ccc(Cl)cc3)cc21	none
COc1ccc(OC)c(C(=O)Nc2cc(C)nn2C(C)C)c1	none
O=C(NCc1n[nH]c(=O)c2ccccc12)c1cccc(-n2cnnn2)c1	GluA2 TARP mod active
CCOC(=O)N1CCc2nc(NC(=O)c3ccnn3CC)sc2C1	none
COc1ccc(N(Cc2ccccc2)S(=O)(=O)c2ccc3nncn3c2)cc1	none
COc1ccccc1CNC(=O)CC1CCCCN1S(=O)(=O)c1ccc(C)cc1 (configuration not stated)	GluA2 TARP mod active (no result: GIRK2 activator)
